HT1080 IDH1KD tx – HT-1080 IDH1 knockdown cell toxicity (counter line); Potency, µM (highest dose often 46.1 µM), for the others: at the highest dose activity, negative = toxicity, usual class: cytotoxic; hit rate 2% among 360,000; HT-1080 IDH1 knockdown viability, ATP luminescence, 48 h;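 also: potency is read from the fitted curve at half-maximal effect; 0% = DMSO wells and -100% = cell-free medium wells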
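Luminescent ATP read-out (CellTiter-Glo, 10 min at room temperature) after 48 h compound exposure at 37 °C gave viability of IDH1-knockdown HT-1080 cells. Activity was normalised to DMSO and cell-free wells, then fitted as concentration-response curves.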
IL1B secr inh – inflammasome signaling inhibition, IL-1 beta readout; THP-1 LPS/ATP IL-1B secretion, AlphaLISA, 16 h; hits give low values; activity change, % at 57.5 µM; hit rate 4.7% among 360,000; AID 743279; in the data active = activity change below about -50%; inconclusive = mostly about -30% to -49%
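Secreted IL-1B measured by AlphaLISA bead assay after 16 h compound exposure of THP-1 cells; compounds (final up to 57.5 uM) added 1 h before LPS (250 ng/mL) and ATP (1.25 mM) stimulation; lower signal means less secretion.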
DT40 TDP1 CPT – growth inhibition of DT40 Tdp1-/-;hTDP1 cells with camptothecin (screen for TDP1 inhibitors); Potency, µM (series often up to 46.2 µM), inactives show at the highest dose activity change, negative = growth inhibition, usual class: inhibitors; hit rate 12% among 420,000; chicken DT40 Tdp1-/-;hTDP1 cells + 20 nM CPT, ATP luminescence, 48 h; also: potency is read from the fitted curve at half-maximal effect; nearly all actives have a fitted effect of over 55% in size
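Cell growth measured by CellTiter-Glo luminescence after a minimum 48 h, 37 C compound exposure with 20 nM CPT in Tdp1-knockout DT40 cells stably expressing hTDP1, seeded 400/well; qHTS titration format.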
HT1080-NT tox – kills 2HG-producing HT-1080-NT fibrosarcoma cells | HT-1080-NT fibrosarcoma viability, CellTiter-Glo ATP luminescence, 48 h | Potency, µM (highest dose often 46.1 µM), for the others: top-dose activity, negative = less viability, most hits filed as cytotoxic | hit rate 1.6% among 360,000;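 also: NT is the 2HG producing partner of a matched IDH1 knockdown line; potency is read from the fitted curve at half-maximal effect; 0% = DMSO-treated cells and -100% = media-only wells without cells; nearly all actives have a fitted effect of over 55% in size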
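750 cells/well, RPMI + 5% FBS; 2 h settle, compound pin-transfer, 48 h at 37 degrees C. CellTiter-Glo 10 min RT, luminescence. Normalized to DMSO and media-only wells.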
DT40 TDP1 no CPT – qHTS for Inhibitors of human tyrosyl-DNA phosphodiesterase 1 (TDP1): qHTS in cells in absence of CPT; DT40 Tdp1-/- hTDP1 cells, no CPT, ATP luminescence, 48 h; Potency, µM (titrated, usually from 46.2 µM), for the others: at the top dose activity change, negative = growth inhibition, most hits filed as inhibitors; hit rate 15% among 420,000; also: potency is read from the fitted curve at half-maximal effect; nearly all actives have a fitted effect of over 55% in size
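DT40 Tdp1-/-;hTDP1 cells, no CPT (DMSO vehicle only), 400 cells/well; compounds pin-transferred; ≥48 hr, 37 °C; CellTiter-Glo 30 min RT dark, luminescence read.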
An asterisk follows results filed as active; [ ] = remark or other dose. This is a sample that favours compounds with a hit; in the whole collection about 19% have one here. Unless noted, calls follow the shape of the dose curve; as a rule, active = well fitted curve in the direction sought with a large enough effect; inconclusive = small, poorly fitted or top-dose-only effect, or another doubt; inactive = no such curve, though single readings can be large; an effect the other way counts as inactive or inconclusive. Unless noted, % is scaled to controls: 0 for no effect and ±100 for the full control effect.

For Cc1cccc(NC(=S)N(CCCN2CCOCC2)Cc2ccco2)c1 the results were HT1080 IDH1KD tx 11%, IL1B secr inh 29, DT40 TDP1 CPT 3%, HT1080-NT tox 0% and DT40 TDP1 no CPT 10%.
Cc1ccc(N=C2SC(C(=O)Nc3ccc(OC(F)(F)F)cc3)C(N)=C2C(=O)Nc2c(C)cc(C)cc2C)cc1 (stereo unspecified) was read as HT1080 IDH1KD tx 18µM*, IL1B secr inh -104*, DT40 TDP1 CPT inconclusive, HT1080-NT tox 15µM* and DT40 TDP1 no CPT inconclusive.
`Cc1ccccc1-n1nc(C)c2cc(C(=O)N3CCN(S(=O)(=O)c4ccc(F)cc4)CC3)sc21` gave HT1080 IDH1KD tx -24%, IL1B secr inh -10, DT40 TDP1 CPT 10µM*, HT1080-NT tox -1% and DT40 TDP1 no CPT 18µM*.
Clc1ccc(CNc2ncnc3[nH]ncc23)cc1Cl was read as HT1080 IDH1KD tx inconclusive, IL1B secr inh -24, DT40 TDP1 CPT -2%, HT1080-NT tox inconclusive and DT40 TDP1 no CPT inconclusive.
`Cc1c(C(=O)OCC(=O)N2CCCC2)cccc1[N+](=O)[O-]` gave HT1080 IDH1KD tx -6%, IL1B secr inh -19, DT40 TDP1 CPT -18%, HT1080-NT tox -11% and DT40 TDP1 no CPT -3%.
COc1ccc(CCN(C)C(=O)c2ccc3c(=O)n4c(nc3c2)CCCCC4)cc1OC was read as HT1080 IDH1KD tx 3%, IL1B secr inh inconclusive, DT40 TDP1 CPT -2%, HT1080-NT tox 1%[9.24 µM] and DT40 TDP1 no CPT 15%.
Cc1nc2nc(C)c(CCC(=O)NC(C)c3ccc4c(c3)OCCO4)c(C)n2n1 (stereo unspecified) was read as HT1080 IDH1KD tx 12%, IL1B secr inh 13, DT40 TDP1 CPT 1%, HT1080-NT tox 22% and DT40 TDP1 no CPT 4%.
For CN(c1ccccc1)c1nc(C#N)nc(N2CCOCC2)n1 the results were DT40 TDP1 CPT 13µM* and DT40 TDP1 no CPT 10µM*.
COc1ccc(NC(=O)CSc2nnc(NC(=O)Nc3ccccc3)s2)c(OC)c1 was read as DT40 TDP1 CPT 0% and DT40 TDP1 no CPT -7%.
For O=C(CCc1ccccc1)Oc1ccccc1[N+](=O)[O-] the results were HT1080 IDH1KD tx -4%, IL1B secr inh 20, DT40 TDP1 CPT -4%, HT1080-NT tox -9% and DT40 TDP1 no CPT -10%.
CCc1nn(CCCC(=O)NCc2cc(Br)ccc2OC)c(=O)c2cc3occc3n12 was read as HT1080 IDH1KD tx 15%, IL1B secr inh -56*, DT40 TDP1 CPT inconclusive, HT1080-NT tox 9% and DT40 TDP1 no CPT inconclusive.
Screening CCOCCCNC(=O)c1ccc2c(c1)N(CC)C(=O)c1ccccc1S2=O (stereo unspecified) returned HT1080 IDH1KD tx -27%, IL1B secr inh 44, DT40 TDP1 CPT inconclusive, HT1080-NT tox -12% and DT40 TDP1 no CPT inconclusive.
For CCOc1ccc(N=NC2C(=O)N(C(N)=S)N=C2C)cc1 (stereo unspecified) the results were HT1080 IDH1KD tx -2%, IL1B secr inh 15, DT40 TDP1 CPT -6%, HT1080-NT tox 16% and DT40 TDP1 no CPT inconclusive.
O=S(=O)(Nc1cc(Cl)ccc1-n1cncn1)c1ccc(F)cc1 was read as HT1080 IDH1KD tx -4%, IL1B secr inh 45, DT40 TDP1 CPT inconclusive, HT1080-NT tox -7% and DT40 TDP1 no CPT inconclusive.
`COc1cc(C(=O)O/N=C(\N)Cc2ccc([N+](=O)[O-])cc2)cc(OC)c1OC` gave HT1080 IDH1KD tx inconclusive, IL1B secr inh -3, DT40 TDP1 CPT 3.7µM*, HT1080-NT tox inconclusive and DT40 TDP1 no CPT 15µM*.
For Cc1ccccc1NC(=O)c1ccc(N/N=C/c2ccccc2O)c([N+](=O)[O-])c1 the results were HT1080 IDH1KD tx -5%, IL1B secr inh 1, DT40 TDP1 CPT 8.2µM*, HT1080-NT tox -5% and DT40 TDP1 no CPT 10µM*.
`CCOc1ccc([C@@H]2CC=C(C(=O)O)CN2S(=O)(=O)c2ccc(C)cc2)cc1` gave HT1080 IDH1KD tx 5%, IL1B secr inh 37, DT40 TDP1 CPT -10%, HT1080-NT tox -16% and DT40 TDP1 no CPT -7%.

Assay outcomes deposited in PubChem by National Center for Advancing Translational Sciences (NCATS).
